Results reported in ChEMBL document CHEMBL4513216, “Probing the Open Global Health Chemical Diversity Library for Multistage-Active Starting Points for Next-Generation Antimalarials” (ACS Infect Dis, 2020).
Hit rate of the full screen: of about 68,000 compounds, about 2,700 (4%) showed an effect of 50% or more. The sample holds strong results, similar compounds and a random draw of the others, so the mix is not that of the screen.

Tested on: Plasmodium berghei
Experiment: Screen against P. berghei liver stage (PbLuc), transformed with Luciferase, at 2uM
Type: functional, HepG2
Conditions: tested at 2 uM

Row | SMILES | INHIBITION
1 | COc1cccc(OCC2CCCN(C(C)=O)C2)c1 (configuration not stated) | 12.91%
2 | Cc1cc(C)c(CNC(=O)NCC2Cc3ccccc32)c(=O)[nH]1 (configuration not stated) | 45.16%
3 | COCCOCC(=O)N1C[C@@H]2CC[C@H]1CN(C1Cc3ccccc3C1)C2 | 61.82%
4 | CCN1C[C@@H]2[C@@H](OC)CCN(C(=O)c3cc(C)nn3CC)[C@@H]2C1 | 66.46%
5 | COc1ccc(NC(=O)CN2CCCCC2C2OCCO2)cc1 (configuration not stated) | -13.68%
6 | COc1ccc(C[C@H]2CNCC[C@@H]2OC)cc1 | 18.65%
7 | O=C(N1CCCC1)N1CCOCC2(C1)CN(c1ccccc1)C(=O)CO2 (configuration not stated) | 56.38%
8 | Cc1ccc(CN2CCC3(CC2)C(=O)NCCN3CC2CC2)o1 | 8.62%
9 | COc1cc(N2C[C@@H]3COC[C@@H](Cc4nnc(C)o4)[C@@H]3C2)ncn1 | 21.27%
10 | COc1cccc(Nc2nc(-c3ccncc3)nc3c2CNCC3)c1 | 12.6%
11 | O=c1[nH]cnc2c1CCN(S(=O)(=O)c1ccc(Cl)cc1)C2 | 5.1%
12 | CCN(C)C[C@@H]1CN(Cc2cnc3c(S(C)(=O)=O)cnn3c2)C[C@@H]1CO | 10.91%
13 | Nc1cc(N2CCCC2c2cnccn2)ncn1 (configuration not stated) | 30.38%
14 | CCn1nc(C)c2nc(C(C)C)nc(NCc3ccccn3)c21 | -11.34%
15 | COCc1cc(N2CCOC(c3ccc(Cl)c(Cl)c3)C2)ncn1 (configuration not stated) | -16.62%
16 | CCS(=O)(=O)c1ccccc1N1CCC(NC2CCCC2)CC1 | 27.47%
17 | COC(=O)[C@@H]1Cc2ncn(C)c2CN1S(=O)(=O)Cc1ccccc1 | 26.55%
18 | O=S(=O)(c1ccc(-c2nc3c([nH]2)CCNC3)cc1)N1CCCC1 | 52.3%
19 | Cc1noc(C)c1S(=O)(=O)N1CCC(Oc2cccnn2)CC1 | -12.23%
20 | CCN(Cc1ccoc1)C(=O)C1CCN(C(=O)OC(C)(C)C)C1 (configuration not stated) | 30.25%
21 | O=C(C[S+]([O-])Cc1cccc(F)c1)NC1CCCC1 (configuration not stated) | 27.67%
22 | COCC(NC(=O)c1ccoc1C)c1cccc(C(F)(F)F)c1 (configuration not stated) | 74.22%
23 | Cc1oc(NC(=O)C(C)N2CCN(CCO)CC2)c(C#N)c1C (configuration not stated) | 51.08%

Row | SMILES | INHIBITION
24 | CCN(CCNC(=O)Nc1nnc(C)s1)C(=O)OC(C)(C)C | 57.98%
25 | COc1cccc(NC(=O)C(C)Cn2cc(Cl)cn2)c1 (configuration not stated) | 36.45%
26 | Cc1cc(CS(=O)(=O)NC2CCCCC2)on1 | 35.46%
27 | Cc1nnc(NC(=O)NC2CCCc3c2cnn3CCO)s1 (configuration not stated) | 53.57%
28 | CSCCCN1CCCC1c1noc(C(C)C)n1 (configuration not stated) | 5.05%
29 | Cc1ccc(OCCCNC(=O)NC(C)c2nncn2C)cc1 (configuration not stated) | -10.5%
30 | COCCC(=O)N1CCC(C(=O)c2cc(C)cnc2N)CC1 | 41.56%
31 | CC(C)(C)c1noc(CCCC(=O)N2CCNC(=O)C2)n1 | -31.79%
32 | c1ccc(SCCN2CCN(CCn3cncn3)CC2)cc1 | 30.62%
33 | O=C(NC1CC1)N1CCC2(CC1)C(=O)NCCN2Cc1ccccc1 | -11.54%
34 | Cc1cc(C)n(CC2CCCN2CCS(C)(=O)=O)n1 (configuration not stated) | -6.16%
35 | c1cc(CN2CCCN(c3ccc4cc[nH]c4n3)CC2)ccn1 | 45.82%
36 | CC(Cc1ccc2c(c1)OCO2)c1cn(CCc2c[nH]cn2)nn1 (configuration not stated) | 46.58%
37 | CNC(=O)c1nn(C)cc1NC(=O)C(C)n1ncc(Cl)c1C (configuration not stated) | -11.07%
38 | COc1ccc(F)cc1CN1CCCC(c2cc(C(N)=O)[nH]n2)C1 (configuration not stated) | 30.91%
39 | COc1ccc(OC)c(CCNc2ncc(S(N)(=O)=O)s2)c1 | -0.95%
40 | Cc1cc(C(=O)N2CCc3c(CN(C)C)nn(C)c3C2)[nH]n1 | 28.2%
41 | COCCCN1CC2(CCN(C(=O)c3ccc(=O)n(C)c3)CC2)CC1=O | 44.23%
42 | NCCn1cc(C(=O)NCc2ccccc2-n2cccn2)nn1 | 28.67%
43 | Cc1cc(C)c(C(=O)N2CCc3c(ncn3CCc3ccccc3)C2)[nH]1 | 0.51%
44 | C[C@H]1C[C@H]2CN(S(=O)(=O)c3ccc(F)cc3)CC[C@@H]2O1 | -21.77%
45 | COc1nccc(N2CC[C@H](N3CCOCC3)[C@H](CCCO)C2)c1C#N | -47.16%
46 | CC(C)NC(=O)N(C)C(c1cccc(F)c1)c1ccccn1 (configuration not stated) | -30.55%

Row | SMILES | INHIBITION
47 | CCN1CCC(CC(=O)NCC(O)c2cccc(OC)c2)CC1 (configuration not stated) | 50.32%
48 | Cc1cc(C2CCCCN2C(=O)CN2C(=O)OC(C)(C)C2=O)no1 (configuration not stated) | 13.51%
49 | Cc1nnc(NC(=O)NCCN(C(=O)OC(C)(C)C)C2CC2)s1 | -25.33%
50 | CCCC(C)NCc1cnc(-c2cccc(C)c2)nc1 (configuration not stated) | 56.47%
51 | O=C1COC2(COCCN(c3ccccn3)C2)CN1c1cccc(F)c1 (configuration not stated) | 16.2%
52 | Cc1ccc(CN2CCn3c(CNC(=O)c4cccn4C)cnc3C2)s1 | -40.86%
53 | CCCS(=O)(=O)N1CCC2(CCC(=O)N(CCc3ccccc3)C2)CC1 | 15.56%
54 | O=C(CCS(=O)(=O)C1CCCC1)NCc1ccccc1Cn1cncn1 | 31.57%
55 | COCCC(=O)N[C@H]1CC[C@H](Nc2nccc(-c3ccncc3)n2)C1 | 24.51%
56 | Cc1nc(-c2nnc[nH]2)sc1C(=O)N1CCCC1c1ccsc1 (configuration not stated) | -26.81%
57 | c1csc(C2(NCc3csc(C4CC4)n3)CCCC2)n1 | -56.92%
58 | CC(C)c1nccn1CCC(=O)N1CCCC1c1cccn1C (configuration not stated) | 22%
59 | O=C(Nc1cccnc1)C1CCN(c2cc(-n3ccnc3)ncn2)CC1 | 3.38%
60 | CC(=O)N(C)CC(=O)NCC1(c2cccc(C)c2)CCCC1 | 54.29%
61 | COC(=O)CCC(=O)Nc1ccc(Br)c(C)n1 | 11.88%
62 | COc1cccc(C(=O)N2CCOCC2CN(C)C)c1OC (configuration not stated) | 31.55%
63 | CC(C)C(=O)N1CCCC1C(=O)Nc1cc(C(F)(F)F)ccc1F (configuration not stated) | 13.92%
64 | Cc1ccc(N2CCCC(NCC(=O)NCC3CC3)C2)nn1 (configuration not stated) | 42.92%
65 | COC(C)(C)CNC(=O)C1CCC(=O)N(C2CCCC2)C1 (configuration not stated) | 8.03%
66 | O=C1CCC2(CCCN(C(=O)c3ccccn3)CC2)N1 (configuration not stated) | 28.2%
67 | Cc1cc(C)n(C2CCCN(C(=O)c3ccn(C)c(=O)c3)C2)n1 (configuration not stated) | -42.24%
